# Reference: PubChem BioAssay AID686978 (National Center for Advancing Translational Sciences (NCATS), 2013)
# The whole screen tested about 420,000 compounds, of which about 64,000 (15%) were called active. Another 27% or so got no clear call; they are omitted. Calls come from the whole dose curve; as a rule, active = well fitted inhibition curve with a large enough effect; inconclusive = small, poorly fitted or top-dose-only effect; inactive = flat fitted curve, though single readings scatter. Only a sample is shown. Entries that show only a call come without a potency.
# Assay: qHTS for Inhibitors of human tyrosyl-DNA phosphodiesterase 1 (TDP1): qHTS in cells in absence of CPT; note: nearly all actives have a fitted effect of over 55% in size
# Details: DT40 Tdp1-/- hTDP1 cells, no CPT, ATP luminescence, 48 h; activity change, negative = growth inhibition: at 46.2 µM (top of the series)
# In short: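 Camptothecin absent (DMSO only). Human TDP1-complemented DT40 knockout cells, 400 cells/well, 37 °C for minimum 48 hr; ATP measured via CellTiter-Glo, 30 min dark incubation, luminescence.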
# Potency is the fitted concentration of half-maximal effect.
Compound,Potency,"activity change, negative = growth inhibition"
CCCNC(=O)C1(C)CCCN(Cc2c(C)nn(-c3ccccc3)c2C)C1 (stereo unspecified),inactive,
O=C(NCc1ccccc1Cl)c1csc([C@@H]2O[C@H](CO)[C@@H](O)[C@H]2O)n1,inactive,
CC(C)c1ccc(C2C(C(=O)c3ccco3)=C(O)C(=O)N2CC2CCCO2)cc1 (stereo unspecified),,-77.9% (active)
COCc1c(C(=O)N/N=C\c2cccnc2)nnn1-c1nonc1N,inactive,
COc1ccc(NS(=O)(=O)c2ccc(C)c(C(=O)NNC(=O)c3csc(N4CCOCC4)n3)c2)cc1,inactive,
CCCCOc1ccc(C(=O)NCC(=O)OCC(=O)N2CCN(S(=O)(=O)c3ccc(C)cc3C)CC2)cc1,inactive,
COc1ccccc1CNC(=O)c1ccc(NC(=O)N2CC(C)Sc3ccccc32)cc1 (stereo unspecified),23.1 µM (active),
Cc1cccc(N)c1SC1CCCCC1O (stereo unspecified),inactive,
CC(=O)Nc1ccc(NC(=O)COc2ccc(-c3ccccc3)cc2)cc1,inactive,
O=C1OC(C(O)CO)C(O)=C1O (stereo unspecified),inactive,
CCOC(=O)CN1C(=O)C(O)(CC(=O)c2ccccn2)c2ccccc21 (stereo unspecified),4.11 µM (active),
O=C(Nc1nc2ccc([N+](=O)[O-])cc2s1)c1ccncc1,inactive,
COC(=O)c1ccc(/C=C2/C(=O)Oc3ccccc32)cc1,inactive,
N#Cc1c(NC(=O)C2CCCO2)sc2c1CCCCC2 (stereo unspecified),inactive,
CCOc1ccc2nc(N(CCN(C)C)C(=O)c3ccc4ccccc4c3)sc2c1,inactive,
CC(C)COC(=O)c1ccc(NC(=O)C2C3C=CC(C3)C2C(=O)O)cc1 (stereo unspecified),inactive,
N=C1C(c2nc3ccccc3[nH]2)=C(O)CN1NC(=O)c1c[nH]c2ccccc12,inactive,
CCOC(=O)N1CCN(S(=O)(=O)c2ccc(C(=O)Nc3ccc(F)cc3F)cc2)CC1,1.64 µM (active),
OC(COCc1ccco1)CN1CCN(c2ccccc2)CC1 (stereo unspecified),inactive,
COc1cccc(C(CC(=O)NCCN2CCOCC2)NS(=O)(=O)c2ccc(C)cc2)c1OC (stereo unspecified),inactive,
CN1CCN(C(=O)Cn2c(C(F)(F)F)nc3ccccc32)CC1,inactive,
COc1ccc(CNC(=O)CN2C(=O)NC3(CCCc4sccc43)C2=O)cc1 (stereo unspecified),inactive,

Compound,Potency,"activity change, negative = growth inhibition"
O=C(NC1CCCC1)C(c1ccc(N2CCOCC2)cc1)N(C(=O)c1ccco1)c1ccccc1F (stereo unspecified),inactive,
COC(=O)[C@@H]1CCCN1C(=O)c1cc(COc2cccc3cccnc23)on1,inactive,
O=C(NCc1nnnn1-c1ccc(Cl)cc1)c1ccc2c(c1)OCO2,inactive,
O=C(c1ccc(F)cc1)C1CCN(CCCCc2ccccc2)CC1,26.6 µM (active),
CC(C)(C)OC(=O)C[C@@H]1C/C=C\C[C@@H](CC(=O)N[C@H](CO)Cc2ccccc2)C(=O)NC[C@@H](c2ccccc2)OC1=O,20.6 µM (active),
O=C(NCc1ccccc1Cl)NC(=O)c1csc([N+](=O)[O-])c1,inactive,
O=C(OCCOCn1cc(Br)c(=O)[nH]c1=O)c1ccccc1,inactive,
CCN(CC)Cc1nc2sc(C)c(C)c2c(=O)[nH]1,inactive,
CN(C)S(=O)(=O)c1cccc(-c2nn(-c3ccccc3)cc2/C=C2\SC(=S)N(CC(=O)O)C2=O)c1,inactive,
CC1CCc2c(sc3nc4n(c(=O)c23)CCS4)C1 (stereo unspecified),inactive,
COc1ccccc1CNC(=O)Cn1cc2c(n1)CCCC2,inactive,
COc1c(C(C)C)oc2cc3oc(=O)ccc3cc12,inactive,
CCc1nnc(NC(=O)c2cccc(S(=O)(=O)N(C)c3ccc(OC)cc3)c2)s1,inactive,
CCOc1ccccc1NC(=O)C1CCN(S(=O)(=O)c2c(C)nn(C)c2C)CC1,inactive,
COc1ccc(C2CC(c3ccccc3)Nc3ncnn32)cc1 (stereo unspecified),inactive,
CCOc1ccc(C(CC(=O)O)NC(=O)Cc2ccccc2)cc1OC (stereo unspecified),inactive,
CC(=O)NC(=S)NNC(=O)c1ccc(Br)cc1,5.8 µM (active),
COC(=O)c1sccc1NC(=S)Nc1ccc(C)cc1,inactive,
COc1ccc(COCCN2CCN(S(=O)(=O)c3ccccc3)CCC2=O)cc1,inactive,
CCOc1ccc(CCNC(=O)COC(=O)c2ccc(F)c(S(=O)(=O)N3CCOCC3)c2)cc1OCC,inactive,
CCc1ccccc1NC(=O)c1cnn(-c2ccc(F)cc2)c1C1CCNCC1,inactive,
O=[N+]([O-])/C(N=Nc1ccccc1)=N\Nc1ccccc1,inactive,

Compound,Potency,"activity change, negative = growth inhibition"
CC1OC(OCC2OC(Oc3c(-c4ccc(O)c(O)c4)oc4cc(O)cc(O)c4c3=O)C(O)C(O)C2O)[C@@H](O)C(O)C1O (stereo partly specified),inactive,
COc1cc(C(=O)NCC(c2ccco2)N2CCCC2)ccc1OCc1ccccc1 (stereo unspecified),inactive,
COc1ccc(N2C(=O)CC(Sc3n[nH]c(-c4ccc(C)cc4)n3)C2=O)cc1 (stereo unspecified),10.3 µM (active),
COc1ccc(C(C(=O)NC2CCCC2)N(CCCO)C(=O)Cn2nnc(-c3ccc(C)o3)n2)cc1 (stereo unspecified),inactive,
c1ccc(CCn2nnnc2CN2CCN(C3CCCC3)CC2)cc1,inactive,
COc1cccc(CNC(=O)c2ccc3c(c2)sc2nc(-c4cccc(OC)c4)cn23)c1,4.11 µM (active),
COc1ccc(OC)c(NC(=O)Cc2cccs2)c1,inactive,
O=C(CSC1=Nc2ccccc2C2=NC(CC(=O)NCc3ccco3)C(=O)N12)NCc1ccco1 (stereo unspecified),inactive,
Cc1ccc(S(=O)(=O)NC2CCCCCC2)cc1C(N)=O,inactive,
O=C(NCc1ccco1)c1nn2cccnc2c1Cl,inactive,
C=C1CCN([C@@H](Cc2ccccc2)C(=O)N2CCOCC2)S(=O)(=O)c2ccccc21,inactive,
COc1ccc(Cl)cc1NS(=O)(=O)c1cccc(C(=O)NC2CCC(O)CC2)c1 (stereo unspecified),inactive,
O=C(c1ccncc1)c1ccc([N+](=O)[O-])cc1,inactive,
CC(=O)Nc1ccc(S(=O)(=O)NCC2CCC(C(=O)NCCc3ccccc3)CC2)cc1 (stereo unspecified),inactive,
O=C(Nc1ccccc1)N(Cc1cccnc1)Cc1ccco1,inactive,
Cc1cccc(-c2ncc(CN3CCC(CO)(CCCc4ccccc4)CC3)cn2)c1,23.1 µM (active),
CCOC(=O)N1CCN(C(=O)C(C)NC(=O)c2ccco2)CC1 (stereo unspecified),inactive,
O=C(Nc1ccccc1Cl)N1CCC(CN2CCCC2)CC1,inactive,
CC=CCn1c(SCCCc2ccccc2)nc2c1c(=O)[nH]c(=O)n2C,20.6 µM (active),
COc1cccc(C(=O)NC2(C(F)(F)F)C(=O)Nc3c2c(=O)[nH]c(=O)n3-c2ccc(C)cc2)c1 (stereo unspecified),23.1 µM (active),
CN(CC(=O)Nc1ccc(F)c(F)c1F)C(=O)C1CC(=O)N(C2CCCC2)C1 (stereo unspecified),inactive,
O=S(=O)(Nc1ccc(-n2cnnn2)cc1)c1ccc(Cl)cc1,inactive,
